Screening data deposited in PubChem BioAssay by National Center for Advancing Translational Sciences (NCATS).
Shown are actives, neighbours in structure and some others; about 1.4% of the full set was active somewhere.
LmPK inhibitor – qHTS Assay for Inhibitors of Leishmania Mexicana Pyruvate Kinase (LmPK). purified LmPK, Kinase-Glo ATP luminescence, 1 h. AID 1721, 2009. Potency, µM (top dose mostly 57.5 µM), without a hit: top-dose activity change, negative = inhibition, hits mostly inhibitors. Q27686. 290,000 tested, 0.37% active
Target sequence (Q27686 whole entry, looked up): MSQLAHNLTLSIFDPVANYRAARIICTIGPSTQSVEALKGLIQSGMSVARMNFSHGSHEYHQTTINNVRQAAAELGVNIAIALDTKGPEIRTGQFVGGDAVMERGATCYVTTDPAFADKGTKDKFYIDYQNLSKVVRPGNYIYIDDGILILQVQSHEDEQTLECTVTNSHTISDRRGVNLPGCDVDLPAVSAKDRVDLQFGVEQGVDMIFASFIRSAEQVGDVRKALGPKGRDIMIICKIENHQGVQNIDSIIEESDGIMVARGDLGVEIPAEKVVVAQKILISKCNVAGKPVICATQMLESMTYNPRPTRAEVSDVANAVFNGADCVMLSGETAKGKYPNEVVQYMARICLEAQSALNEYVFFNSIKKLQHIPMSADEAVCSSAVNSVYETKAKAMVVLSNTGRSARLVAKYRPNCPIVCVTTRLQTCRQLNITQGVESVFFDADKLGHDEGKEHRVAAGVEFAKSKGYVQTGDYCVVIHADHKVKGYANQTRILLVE
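In 50 mM imidazole pH 7.2 with 7 mM MgCl2, LmPK (0.1 nM) turned over PEP (0.5 mM) and ADP (0.1 mM) for 1 h at room temperature. Luciferase read-out of ATP.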
FBPA Giardia inh – qHTS Assay for Inhibitors of Fructose-1,6-bisphosphate Aldolase from Giardia Lamblia; AID 2451, 2010; Potency, µM (series often up to 59.6 µM), inactives show at the highest dose activity, negative = inhibition, most hits filed as inhibitors; 290,000 tested, 0.71% active; purified Giardia FBPA; A8B2U2; note: nearly all actives have a fitted effect of over 55% in size
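40 nM FBPA preincubated 10 min at RT with compound (up to 57.5 uM final), then substrate plus GAPDH/TPI/NAD/arsenate coupling and diaphorase/resazurin added. Fluorescence read after 20 min at RT, 525/598 nm.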
RE007 growth inh – qHTS Assay for Inhibitors of the HIV-1 protein Vpr; S. pombe RE007 Vpr strain, BacTiter-Glo ATP luminescence, 24 h; Potency, µM (highest dose often 92.2 µM), for the others: at the highest dose activity change, negative = less growth, most hits filed as inhibitors; 360,000 tested, 0.21% active; active = well fitted falling curve with a large enough effect; inconclusive = small, poorly fitted or top-dose-only effect; inactive = no such curve, though single readings can be large or run the other way; note: nearly all actives have a fitted effect of over 50% in size
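Fission yeast strain RE007, carrying one chromosomally integrated HIV-1 vpr copy, was seeded at OD 0.01 in PMG+AL medium with 23 nL pinned compound. After 24 h at 30 °C and 99% humidity, viability was read by BacTiter-Glo luminescence.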
AmpC inh no detg – qHTS Inhibitors of AmpC Beta-Lactamase (assay without detergent). P00811. AmpC nitrocefin hydrolysis, absorbance 480 nm, 0.0001% Triton. Potency, µM (top dose mostly 57.1 µM), for the others: at the highest dose activity change, negative = inhibition, actives largely listed as inhibitors. 330,000 tested, 0.52% active. AID 485341, 2010;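 note: plate controls were no compound for no effect and no enzyme for full effect; nearly all actives have a fitted effect of over 20% in size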
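AmpC (5.3 nM in the dispensed reagent) in 20 mM phosphate pH 7.0 with 0.01% (detergent screen) or 0.0001% Triton X-100 was preincubated with compounds for 15 min at room temperature. Nitrocefin was then added from an 800 uM solution, and hydrolysis was followed at 480 nm.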
Tb PYK inh – qHTS of Trypanosoma Brucei Inhibitors. TbPYK enzyme, Kinase-Glo Plus ATP luminescence, 45 min. Potency, µM (doses to about 76.8 µM), without a hit: at the highest dose activity, negative = inhibition, hits mostly inhibitors. 410,000 tested, 0.12% active; note: nearly all actives have a fitted effect of over 50% in size
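Assay buffer: 50 mM TEA pH 7.2, 100 mM KCl, 10 mM MgCl2, 0.05% BSA, 0.01% Tween-20. Pyruvate kinase from T. brucei plus substrate met compound, then ADP (130 uM final). Luminescence was read post 45 min RT.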
AmpC inh detg – qHTS Inhibitors of AmpC Beta-Lactamase (assay with detergent) | P00811 | AmpC hydrolysis of nitrocefin, absorbance 480 nm, 0.01% Triton | Potency, µM (top dose mostly 114 µM), without a hit: at the highest dose activity change, negative = inhibition, actives largely listed as inhibitors | 370,000 tested, 0.041% active | AID 485294, 2010;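 note: 0% = no-compound wells and -100% = no-enzyme wells; nearly all actives have a fitted effect of over 25% in size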
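20 mM phosphate pH 7.0 + 0.01% (detergent screen) or 0.0001% Triton X-100; 5.3 nM AmpC reagent; cpd preinc 15 min RT; nitrocefin (800 uM stock) to start; A480 q20 s × 4 min; Activity was normalised to no-enzyme and no-compound control wells.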
Active calls of the source: *. Unless noted, calls come from the whole dose curve; as a rule, active = well fitted curve in the direction sought with a large enough effect; inconclusive = small, poorly fitted or top-dose-only effect, or another doubt; inactive = no such curve, though single readings can be large; an effect the other way counts as inactive or inconclusive. Unless noted, % is set by controls: 0 for no effect and ±100 for the full control effect; potency is the fitted concentration of half-maximal effect.

`CCOC(=O)c1ccc(NC2=CC(=O)C(=O)c3ccccc32)cc1` gave LmPK inhibitor -6%, RE007 growth inh -13%, AmpC inh no detg -21%, Tb PYK inh 2% and AmpC inh detg -7%.
`CCOc1ccc(NC(=O)CC2C(=O)N(c3cccc(C)c3)C(=O)N2Cc2cccs2)cc1` (stereo not drawn) gave Tb PYK inh 4% and AmpC inh detg 6%.
Cc1cc(C)c(Cn2c(C)c(CNCCCc3ccccc3)c(C(=O)O)c2C)c(C)c1 was read as Tb PYK inh 6% and AmpC inh detg 19%.
For COC(=O)c1cccc(Nc2c(-c3ccc(OC)cc3)nc3nc[nH]n23)c1 the results were Tb PYK inh -2% and AmpC inh detg 1%.
`O=C(CCSc1ccccc1)Nc1nnc(-c2ccccc2)o1` gave LmPK inhibitor 0%, FBPA Giardia inh 24%, RE007 growth inh 9%, AmpC inh no detg -36%, Tb PYK inh 5% and AmpC inh detg -14%.
For COC(=O)c1c(NC(=O)CCC(=O)O)sc2c1CCCCC2 the results were LmPK inhibitor 2%, FBPA Giardia inh 23%, RE007 growth inh -3%, AmpC inh no detg -10%, Tb PYK inh -8% and AmpC inh detg 0%.
Screening Cc1ccccc1OCCSc1nc2ccc(NC(=O)c3cccc(F)c3)cc2s1 returned Tb PYK inh -14% and AmpC inh detg 0%.
CCCCn1cc(S(=O)(=O)c2ccc(Cl)cc2)c(=O)c2cc(F)c(N3CCCC(C)C3)cc21 (stereo not drawn) was read as Tb PYK inh -2% and AmpC inh detg 3%.
For Cc1cc(NC(=O)COC(=O)c2cc([N+](=O)[O-])ccc2N2CCOCC2)ccc1Br the results were RE007 growth inh -9%, AmpC inh no detg 32µM*, Tb PYK inh 0% and AmpC inh detg inconclusive.
For Cc1ccc(C)c(N=Cc2cc3c(cc2[N+](=O)[O-])OCO3)c1 the results were LmPK inhibitor -5%, FBPA Giardia inh 3.2µM*, RE007 growth inh -4%, AmpC inh no detg -56%, Tb PYK inh -3% and AmpC inh detg -13%.
`O=C(c1cc2c(s1)CCCC2)N1CCN(Cc2ccc3c(c2)OCO3)CC1` gave LmPK inhibitor 0%, FBPA Giardia inh -12%, RE007 growth inh -8%, AmpC inh no detg 159%, Tb PYK inh -16% and AmpC inh detg inconclusive.
`COc1cc(OC)cc(-c2n[nH]c(=S)n2-c2cc(OC)ccc2OC)c1` gave LmPK inhibitor 3.5µM*, FBPA Giardia inh 1%, RE007 growth inh -11%, AmpC inh no detg -28%, Tb PYK inh inconclusive and AmpC inh detg 1%.
`C=CC(C1=CC(=O)C(OC)=CC1=O)c1ccc(OC)cc1` (stereo not drawn) gave FBPA Giardia inh 20µM*.
For CC[n+]1c(/C=C/C=C/c2ccc(N(C)C)cc2)sc2ccccc21 the results were LmPK inhibitor 16µM*, FBPA Giardia inh -2%, RE007 growth inh 6.3µM*, AmpC inh no detg -4%, Tb PYK inh inconclusive and AmpC inh detg 8%.
O=S(=O)(c1ccc2nc(-c3ccco3)c(-c3ccco3)nc2c1)N1CCOCC1 was read as LmPK inhibitor -5%, FBPA Giardia inh 2.5µM*, RE007 growth inh 0%, AmpC inh no detg 65%, Tb PYK inh 16µM* and AmpC inh detg -19%.
Screening CN1C(CSCC(F)(F)F)Nc2cc(Cl)c(S(N)(=O)=O)cc2S1(=O)=O (stereo not drawn) returned Tb PYK inh 1%.
`CCc1ccc(CNc2ccc(O)cc2)cc1` gave LmPK inhibitor -1%, FBPA Giardia inh 4µM*, RE007 growth inh -3%, AmpC inh no detg -34%, Tb PYK inh 2% and AmpC inh detg 0%.
Screening CC(C)c1ccccc1NC(=O)COC(=O)c1c2c(nc3ccccc13)CCN(Cc1ccccc1)C2 returned LmPK inhibitor -3%, FBPA Giardia inh -7%, RE007 growth inh 4%, AmpC inh no detg 3.5µM*, Tb PYK inh -12% and AmpC inh detg -4%.
O=C(/C=C/c1ccc([N+](=O)[O-])cc1)c1cccnc1 was read as LmPK inhibitor -3%, FBPA Giardia inh 5%, RE007 growth inh 16µM*, AmpC inh no detg -17%, Tb PYK inh -20% and AmpC inh detg -3%.
`COC(=O)CNc1c(-c2ccccn2)nc2ccc(Br)cn12` gave LmPK inhibitor 16µM*, FBPA Giardia inh -14%, RE007 growth inh -16%, AmpC inh no detg 2%, Tb PYK inh -5% and AmpC inh detg inconclusive.
CCOc1ccc(S(=O)(=O)NCC(c2ccc(N(C)C)cc2)N2CCCC2)cc1 (stereo not drawn) was read as Tb PYK inh -9% and AmpC inh detg 15%.
`CCN(CC(=O)Nc1ccc(OC)cc1)C(=O)c1ccc2c(c1)NC(=O)C(C)S2` (stereo not drawn) gave RE007 growth inh 27%, AmpC inh no detg -9%, Tb PYK inh 28µM* and AmpC inh detg 7%.
Screening CCN(CC)S(=O)(=O)c1ccc2c(c1)c(=O)c(C(=O)NCc1ccccc1Cl)cn2C returned Tb PYK inh 5% and AmpC inh detg 12%.
Screening CCN1CCCC1CNC(=O)CN1C(=O)COc2ccc(C)cc21 (stereo not drawn) returned LmPK inhibitor 0%, FBPA Giardia inh -6%, RE007 growth inh -2%, AmpC inh no detg 25µM*, Tb PYK inh -1% and AmpC inh detg 7%.
CCN1C(=O)C2(c3ccccc31)c1c(oc3ccc(F)cc3c1=O)C(=O)N2CCCOC (stereo not drawn) was read as Tb PYK inh -5% and AmpC inh detg 7%.
CCOC(=O)c1c(S(=O)(=O)N2CCCC(C(=O)N3CCN(c4cccc(C)c4C)CC3)C2)c(C)n(C)c1C (stereo not drawn) was read as Tb PYK inh -4% and AmpC inh detg 2%.
For COc1cc(NC(=O)CN(C)S(=O)(=O)c2ccc3[nH]c4c(c3c2)CCCC4)cc(OC)c1OC the results were Tb PYK inh 1% and AmpC inh detg -2%.
